Records with an inconclusive call do not appear. Activity calls are given as the source filed them.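 The calls were made as follows, unless noted: active = growth inhibition above 25% in both replicates, a cutoff set 3 SD above the mean; inconclusive = above 25% in only one replicate; inactive = the rest.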
Key:
[1] = reducers of endogenous Her2 protein level, primary screen, SKBR3 breast tumor cells, AlphaScreen, ATP viability (AID 461;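 active = Her2 level under about 52% in both replicate screens, with viability over 70% of control, limit read from the data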;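 as to Her2 level: lower value means less Her2 protein in the cells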;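 as to viability: percent of carrier control wells set as 100% viability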); settings: 18-24 h, measured here: SKBR3 viability, ATP luminescence, at 10 µM
[2] = target: Receptor tyrosine-protein kinase erbB-2 (Homo sapiens) (UniProt P04626); assay: as above; settings: 18-24 h, at 10 µM, stronger effect = lower value
[3] = SK-BR-3 cell growth inhibitors, pilot screen, 24 h, human (AID 572;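 active = viability at or below 10% of carrier control in both of two separate runs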;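 also: compound exposure lasted between 18 and 24 h rather than exactly 24 h; 100% = carrier-treated control wells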); settings: SK-BR-3 viability, CellTiter-Glo luminescence, at 10 µM, stronger effect = lower value
[4] = HUVEC growth inhibition – cell-based, human, primary screen (AID 575;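 active = viability at or below 30% in both replicate assays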;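 also: 100% = median of untreated cell wells with 0.1% DMSO on each plate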); settings: HUVEC proliferation, CellTiter-Glo luminescence, 72 h; at 10 µM; stronger effect = lower value
[5] = growth inhibitors of H69AR lung tumor, primary screen, human, duplicate replicates (AID 580;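 active = viability at or under a set limit in both replicates, limit being median viability minus 3 SD, cut at about 48% in these data, passing the limit was not always enough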;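 also: 100% = mean luminescence of untreated wells and 0% = no signal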); settings: H69AR lung tumor cells viability, ATP luminescence, 72 h; at 10 µM; stronger effect = lower value
[6] = reversal of MRP1-mediated doxorubicin resistance, pilot screen, H69AR cells, doxorubicin co-treatment (AID 601;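 active = viability loss from added drug above about 55%, and viability with drug at most 40%, in both replicates, limit read from the data, passing the limit was not always enough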); settings: CellTiter-Glo, 72 h, at 10 µM; for differential viability (reversal): stronger effect = higher value
[7] = 384-well plate pilot, post-Golgi transport modulator project, inhibition of yeast transport mutant growth (AID 636; in the data active = inhibition above about 31%); settings: absorbance 615 nm, about 18 h, stronger effect = higher value
[8] = growth suppression of yeast trafficking mutant, preliminary HTS, modulators of trafficking downstream of Golgi apparatus project, 1536-format plate, OD 615 nm (AID 637; in the data active = inhibition above about 30%); settings: yeast transport mutant growth, absorbance 615 nm, 18 h; stronger effect = higher value
[9] = OD615 S. cerevisiae growth inhibition, permissive medium, pilot counter-assay, permissive growth control for S. cerevisiae lifespan shortening project (AID 705); settings: OD615, 24 h, at 10 µM, stronger effect = higher value
[10] = Restrictive medium S. cerevisiae growth inhibition, OD615, pilot screen of yeast lifespan reduction project, restrictive growth control (AID 706;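 active = growth inhibition above a set limit, 3 SD over mean compound inhibition, in both replicates, cut at about 43% in these data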;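 also: modified DeaD lifespan yeast strain shifted to restrictive glucose medium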); settings: OD615, 48 h, at 10 µM, stronger effect = higher value
[11] = viability gain of MRP-1-high H69AR cells under doxorubicin, pilot screen, MRP-1 activator project, CellTiter-Glo, duplicate (AID 807;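 active = viability increase at or above a cutoff of the median across tested compounds plus 3 SD, cut at about 8.5% in these data, passing the limit was not always enough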;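 also: compound pretreatment 18-22 h then 72 h combined with doxorubicin; 0% = doxorubicin alone and 100% = vehicle without doxorubicin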); settings: H69AR viability with doxorubicin, CellTiter-Glo luminescence; at 10 µM; stronger effect = higher value
[12] = growth suppression of beta-catenin knockout HCT116, pilot screen, human colon tumor cells (AID 823;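 active = cell viability at or below a set limit in both duplicate runs, the limit being the all-compound median minus 4 SD, cut at about 23% in these data, passing the limit was not always enough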;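 also: 0% = wells killed by 20 µM Hyamine and 100% = untreated DMSO cell wells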); settings: CellTiter-Glo, 60 h, at 10 µM, stronger effect = lower value
[13] = growth suppression of PTEN-deleted HCT116, pilot screen, cell-based, HCT116 clonal line, CellTiter-Glo (AID 824;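 active = viability at or below 27.92% in each of two runs, the all-compound median minus 4 SD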;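 also: 0% = 20 µM Hyamine control and 100% = vehicle cell control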); settings: 60 h, at 10 µM, stronger effect = lower value
[14] = inhibitors of the yeast RAM network, pilot screen, dse1pr::URA3 reporter, 5-FOA selection (AID 869;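 active = inhibition over a set limit, the all-compound mean plus 3 SD, in both replicate runs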;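 also: 0% = DMSO wells with no growth and 100% = 10 µM 1-NA-PP1 with full growth; RAM network block rescues cells from 5-FOA so hits raise OD615 growth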); settings: S. cerevisiae dse1pr::URA3 5-FOA growth, OD615, 2 d; at 10 µM; stronger effect = higher value; strain carries analog-sensitive mutant Cbk1 kinase
[15] = RAM signaling pathway blockade in yeast – S. cerevisiae, Pdr1DBD-CYC8 efflux-inhibited sensitized strain, primary screen (AID 1298;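 active = RAM network inhibition above 8.4% in each of two replicates, 3 SD over the compound average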;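 also: 0% = DMSO untreated cells without growth and 100% = 10 µM 1-NA-PP1 full growth; higher means more yeast growth rescued from 5-FOA killing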); settings: S. cerevisiae cbk1-as DSE1-URA3 strain, 5-FOA growth OD615, 2 d; at 50 µM; stronger effect = higher value
[16] = H69AR cells + 2 uM doxorubicin, measured here: viability with 2 uM doxorubicin, stronger effect = lower value
[17] = H69AR cells, compound alone cytotoxicity

Receptor tyrosine-protein kinase erbB-2 (Homo sapiens), sequence (P04626 whole entry, looked up): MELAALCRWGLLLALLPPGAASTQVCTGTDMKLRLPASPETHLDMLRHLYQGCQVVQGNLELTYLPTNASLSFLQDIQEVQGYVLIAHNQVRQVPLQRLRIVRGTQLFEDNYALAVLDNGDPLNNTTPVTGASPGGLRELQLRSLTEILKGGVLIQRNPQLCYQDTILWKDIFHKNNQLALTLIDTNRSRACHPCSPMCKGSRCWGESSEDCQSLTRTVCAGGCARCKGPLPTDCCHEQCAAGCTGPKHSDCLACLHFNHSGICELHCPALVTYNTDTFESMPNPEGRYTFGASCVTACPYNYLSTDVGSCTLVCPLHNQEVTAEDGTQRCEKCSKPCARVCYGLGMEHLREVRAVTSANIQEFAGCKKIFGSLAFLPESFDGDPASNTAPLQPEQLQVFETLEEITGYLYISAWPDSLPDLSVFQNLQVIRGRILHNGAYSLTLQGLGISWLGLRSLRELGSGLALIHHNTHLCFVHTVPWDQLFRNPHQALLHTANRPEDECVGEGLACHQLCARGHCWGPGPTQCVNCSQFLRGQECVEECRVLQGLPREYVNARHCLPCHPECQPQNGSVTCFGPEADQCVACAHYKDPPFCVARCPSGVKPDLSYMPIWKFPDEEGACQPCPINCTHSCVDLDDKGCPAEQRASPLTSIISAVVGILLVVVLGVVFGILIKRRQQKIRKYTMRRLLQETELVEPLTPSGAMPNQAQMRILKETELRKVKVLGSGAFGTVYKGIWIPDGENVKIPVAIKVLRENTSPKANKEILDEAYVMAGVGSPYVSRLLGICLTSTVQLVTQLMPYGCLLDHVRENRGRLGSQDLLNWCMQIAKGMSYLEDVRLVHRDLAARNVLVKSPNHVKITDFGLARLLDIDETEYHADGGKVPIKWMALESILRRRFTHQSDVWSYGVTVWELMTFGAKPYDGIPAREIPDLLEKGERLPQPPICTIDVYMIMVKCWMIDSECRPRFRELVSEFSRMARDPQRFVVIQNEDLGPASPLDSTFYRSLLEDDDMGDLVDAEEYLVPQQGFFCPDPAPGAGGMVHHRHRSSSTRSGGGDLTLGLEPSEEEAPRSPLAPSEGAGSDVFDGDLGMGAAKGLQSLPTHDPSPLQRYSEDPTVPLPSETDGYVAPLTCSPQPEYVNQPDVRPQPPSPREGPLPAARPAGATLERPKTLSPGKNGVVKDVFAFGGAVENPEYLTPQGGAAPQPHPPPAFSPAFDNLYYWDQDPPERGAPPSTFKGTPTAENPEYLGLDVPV

SMILES	viability [1] [%]	Her2 level [2]	viability [3]	viability [4]	viability [5]	differential viability (reversal) ([6]; H69AR cells + 2 uM doxorubicin)	viability [6, 16] [%]	viability [6, 17] [%]	inhibition [7]	inhibition [8]	growth inhibition [9]	growth inhibition [10]	viability increase [11]	viability [12]	viability [13]	inhibition [14]	RAM network inhibition [15]
O=C(NCCSc1c[nH]c2ccccc12)c1ccco1	112	93.5% (inactive)	112% (inactive)	64.5% (inactive)	65.1% (inactive)	-25.6% (inactive)	90.6	65.1	-4.8% (inactive)	0% (inactive)	-5% (inactive)	-2.81% (inactive)	-6.06% (inactive)	102% (inactive)	91.6% (inactive)	1.83% (inactive)	0.88% (inactive)
CCc1ccc(N(CC(=O)NC2CCCC2)S(=O)(=O)c2c(C)noc2C)cc1	102	110% (inactive)	102% (inactive)	101% (inactive)	84% (inactive)	3.79% (inactive)	80.2	84	-4.4% (inactive)	-0.83% (inactive)	-3.32% (inactive)	3.27% (inactive)	-1.49% (inactive)	92.3% (inactive)	93.8% (inactive)	–	2.82% (inactive)
COc1ccc(C2c3c(oc4ccccc4c3=O)C(=O)N2c2ccc(C)cn2)cc1OC (stereo not drawn)	83	126% (inactive)	83% (inactive)	98.6% (inactive)	94.3% (inactive)	23.3% (inactive)	71	94.3	-0.9% (inactive)	-7.5% (inactive)	-7.72% (inactive)	-0.265% (inactive)	-2.66% (inactive)	89% (inactive)	82.2% (inactive)	–	11.6% (inactive)
CC(=O)NC(C)C(=O)OCC(=O)Nc1ccc(Br)cc1 (stereo not drawn)	95	80.5% (inactive)	95% (inactive)	93.9% (inactive)	94.5% (inactive)	4.86% (inactive)	89.7	94.5	0.13% (inactive)	-4.17% (inactive)	-14.2% (inactive)	-18.7% (inactive)	0.09% (inactive)	99.7% (inactive)	100% (inactive)	2.33% (inactive)	1.92% (inactive)
COc1ccc(C(=O)Nc2nncs2)c(OC)c1	95.5	112% (inactive)	95.5% (inactive)	93.1% (inactive)	96.9% (inactive)	6.36% (inactive)	90.5	96.9	-3.46% (inactive)	3.33% (inactive)	-4.15% (inactive)	-11.7% (inactive)	-0.64% (inactive)	102% (inactive)	93.9% (inactive)	–	5.61% (inactive)
CC(C)c1nccn1S(=O)(=O)c1cc(Cl)ccc1Cl	104	112% (inactive)	104% (inactive)	92.2% (inactive)	90.3% (inactive)	3.94% (inactive)	86.3	90.3	-4.03% (inactive)	-3.83% (inactive)	-4.57% (inactive)	-1% (inactive)	0% (inactive)	103% (inactive)	97.2% (inactive)	1.64% (inactive)	4.6% (inactive)
CC(CCc1ccccc1)NC(=O)C1CCCN(c2nnc(-n3cccc3)s2)C1 (stereo not drawn)	89.5	86.5% (inactive)	89.5% (inactive)	97.1% (inactive)	82.6% (inactive)	0.56% (inactive)	82	82.6	-0.38% (inactive)	-3.17% (inactive)	-16.5% (inactive)	0.105% (inactive)	-1.84% (inactive)	93.5% (inactive)	96% (inactive)	–	2.83% (inactive)
COc1ccc(N2Cc3ccccc3C2)cc1Cl	118	114% (inactive)	118% (inactive)	81.9% (inactive)	89.9% (inactive)	-4.19% (inactive)	94	89.9	-4.27% (inactive)	-9.17% (inactive)	-2.97% (inactive)	-10.6% (inactive)	0.04% (inactive)	94% (inactive)	87.7% (inactive)	–	7.11% (inactive)
CCCCSc1nc2c(cnn2-c2ccc(F)cc2)c(=O)[nH]1	93.5	92% (inactive)	93.5% (inactive)	96.2% (inactive)	74% (inactive)	-10.8% (inactive)	84.9	74	-0.93% (inactive)	0.5% (inactive)	-7.35% (inactive)	-3.62% (inactive)	-2.12% (inactive)	104% (inactive)	93.7% (inactive)	1.85% (inactive)	6.19% (inactive)
